Compound activity as filed in PubChem BioAssay.
The full list was thinned out, with hits kept by preference.
Pf apPOL inh = Pf-apPOL inhibitors, biochemical, fluorescence; 210,000 compounds, 0.25% hits; inhibition, % at 10 µM; Recombinant Pf-apPOL, molecular beacon fluorescence, 1.5 h
mHTT CaM bind = mutant huntingtin-calmodulin interaction inhibitors – biochemical, AlphaScreen, primary screen; P42858; AlphaScreen His-mHTT/GST-CaM binding, luminescence; inhibition, % at 15 µM; 190,000 compounds, 3.6% hits; AID 1671202, 2021;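 further: 0% = both proteins with DMSO and 100% = one protein alone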
* marks the source's active call; other numbers are inactive results; nt = no result shown. No stated cut-off is given here; in the data, active means inhibition above about 50%; inactive means the rest.

SMILES | Pf apPOL inh | mHTT CaM bind
Cc1ccc(S(=O)(=O)N=C2C=CC(=O)C(Br)=C2)cc1 | -4 | 59*
Cc1ccc(-n2ncc3c(N4CCN(c5ccc([N+](=O)[O-])cc5)CC4)ncnc32)c(C)c1 | -2 | 8
O=C(NCc1ccccc1)C1CCN(c2nc3cccnc3s2)CC1 | 4 | -4
CCC(=O)NCCc1csc(C2CCN(C(=O)c3ccc(F)cc3F)CC2)n1 | -3 | 11
COc1ccc(C2CC(c3ccccc3O)=NC3(CCN(C(C)=O)CC3)N2)cc1OC (stereo not given) | -3 | 51*
CN1C(=O)c2ccccc2C(C(=O)Nc2ccc3c(c2)OCCO3)C1c1cccs1 (stereo not given) | -5 | 19
Cc1cc(/C=C2\NC(=O)NC2=O)c(C)n1-c1ccc(Cl)c(Cl)c1 | -3 | 100*
O=C(NCc1ccc2c(c1)OCO2)C1CC1c1ccccc1 (stereo not given) | 1 | -10
Cn1nc(COc2ccccc2)c2c1CCN(Cc1ccco1)C2 | 3 | 14
Cc1nc(-c2cn(C(C)C)c3ncccc23)sc1C(=O)N1CCN(C(C)C)CC1 | -4 | 37
O=S1(=O)N=CN(c2ccccc2F)c2ncccc21 | -4 | 1
COc1cccc(Oc2c(C)oc3c(CN4CCC(C)CC4)c(O)ccc3c2=O)c1 | -6 | 1
N#CC1=C(N)SC(N)=C(C#N)C1c1cccc2ccccc12 | -9 | 16
CC1=C(C(=O)Nc2ccccn2)C(c2ccccc2)C2=C(CCCC2=O)N1 (stereo not given) | 52* | -1
O=C(c1ccccc1)N1CCC(n2c(-c3ccoc3)nc3cccnc32)C1 (stereo not given) | -2 | 19
Cc1cccc2sc(NC(=O)CN(C)S(=O)(=O)c3ccc(Br)s3)nc12 | 1 | 92*
COC(=O)c1ccc(C=C2Oc3cc(OCC#N)ccc3C2=O)cc1 | -7 | 6
CC(C)Sc1ccc(Cc2nnc(NC(=O)Cc3ccc(F)cc3)o2)cc1 | -21 | -18
O=C(Nc1nccs1)C(c1ccccc1)n1cccc1 (stereo not given) | 5 | 35
COc1ccccc1OCC(=O)Nc1ccc(Br)c(C)c1 | -13 | -30
Cc1ccc(C)c(Cc2c(C)nc3c(C(=O)NC4CCCCC4)cnn3c2C)c1 | 1 | -1
N#CC1=C(N)C(C#N)(C#N)C(c2cccc(F)c2)C2CCCC=C12 (stereo not given) | -3 | 23
Oc1oc(-c2ccccc2F)nc1C=Nc1cccc(Cl)c1 | 72* | 3
O=S(=O)(c1ccc(F)cc1)N1CCCc2ccccc21 | 4 | -38
COc1ccc(-c2nnc(NC(=O)CN3C(=O)c4ccccc4C3=O)o2)c(OC)c1 | 4 | 52*
SMILES | Pf apPOL inh | mHTT CaM bind
COc1ccc(CNC(=O)c2cc3c(n2C)CCN(Cc2ccccc2)C3)cc1OC | 2 | 44
COCCc1noc(COC2CCN(C(=O)c3ccncc3)CC2)n1 | -6 | -2
O=[N+]([O-])c1ccccc1CNc1ccc2c(c1)CCC2 | -2 | 94*
CC(C)(C)NC(=O)c1ccc2c(c1)C(=O)N(c1ccccc1-c1ccccc1)C2=O | 8 | 9
CCNc1ccc(Br)cc1-c1nc2ccccc2n(CC)c1=O | -1 | 52*
Cc1noc(C)c1CCC(=O)Nc1cccc(-c2ccc(N3CCCC3)nn2)c1 | -8 | 27
CCCCN1C(=O)C(C)(C(=O)Nc2ccc(F)cc2F)Oc2cccnc21 (stereo not given) | -3 | -14
COc1ccc(C2=NN(C(=O)CCC(=O)O)C(c3ccc(Br)cc3)C2)cc1 (stereo not given) | 6 | 15
Cc1cc(NS(=O)(=O)c2ccc(NC(=O)C(Cl)(Cl)Cl)cc2)nc(C)n1 | 86* | -5
OCCOC1CCCc2oc(-c3ccccc3)c(C#CC3(O)CCCCC3)c21 (stereo not given) | -8 | 30
NC(=O)[C@@H]1CSSCCC(=O)N[C@@H](CCCCN=C(N)N)C(=O)NCC(=O)NC(CC(=O)O)C(=O)N[C@@H](Cc2c[nH]c3ccccc23)C(=O)N2CCC[C@H]2C(=O)N1 (stereo not given in full) | -8 | nt
Cc1nn(C)cc1CN(C)C(=O)C1CCCN(c2cnn(C)c(=O)c2)C1 (stereo not given) | -3 | 0
CCC/C=C/c1ccc(CN2C(C(C)C)C(=O)N(Cc3cn(Cc4ccco4)nn3)CCS2(=O)=O)cc1 (stereo not given) | -1 | 57*
Cc1nn(-c2ccc(F)cc2)c2nc(C3CC3)nc(N3CCC(C)CC3)c12 | -2 | -24
N#CC1=C(N)OC2=C(C(=O)CC(c3ccccc3)C2)C1c1c[nH]c2ccccc12 (stereo not given) | 3 | 58*
O=C(c1ccc(OCC2CCCN2C(=O)CCc2ccccc2)cc1)N1CCCC1 (stereo not given) | 4 | 9
CCOc1ccc(NC(=O)N2CCC3(CC2)c2cccn2-c2ccc(C)cc2N3CC)cc1 | -3 | 52*
COc1ccccc1C1N(c2ccc(Cl)c(Cl)c2)C(=O)N2CCCN12 (stereo not given) | -2 | 100*
COc1ccc(CNc2ccc(F)c(Cl)c2)cc1C | -4 | -17
COC(=O)C1CN(Cc2ccc(F)cc2)CCS(=O)(=O)N1Cc1ccc(C(F)(F)F)cc1 (stereo not given) | -3 | 69*
N#CCC[C@@H]1CC[C@]2(CCCN(Cc3ccc(Cl)cc3)C2)O1 | -3 | 74*
O=C1OC(c2ccc(I)cc2)=N/C1=C\c1ccc(Br)o1 | 2 | 5
CC(=O)c1cccc(NS(=O)(=O)c2cccc(C(=O)Nc3ccc(Br)cc3)c2)c1 | -3 | 8
CCCN1C(=O)Cc2cc(C(=O)N3CCOCC3)ccc21 | 1 | -2
O=C(c1ccccc1)c1nn2c(nc(=O)c3ccccc32)s1 | 2 | 5
SMILES | Pf apPOL inh | mHTT CaM bind
COc1cc(OC)cc(N2C(=O)CC(N3CCN(Cc4ccccc4)CC3)C2=O)c1 (stereo not given) | -1 | -5
O=C(Nc1ccc(Cl)cc1)c1cc(S(=O)(=O)NCc2ccccc2Cl)ccc1F | 84* | 5
CCN(CC(O)COC1CC2CCC1(C)C2(C)C)C1CCCCC1 (stereo not given) | -3 | 4
COc1cc(/C=C2\C(=O)ON=C2C)cc(Cl)c1OCc1ccc(F)cc1 | 7 | 74*
CCC(C(=O)N1CCc2c(c(-c3nc(Cc4ccccc4)no3)nn2C)C1)c1ccccc1 (stereo not given) | -3 | 30
Cc1ccc2c(c1)c1c(n2CC(O)CNCc2ccco2)CCCC1 (stereo not given) | 0 | 55*
